In the library only some 2% were active in any assay of this set; here they are far more common.
mut p53 react – re-activators of the mutant p53 pathway. SW480 PUMA-promoter luciferase, p53 mutant reactivation. activation, % at 9.98 µM. 28,000 tested, 1.5% active; in the data active = activation above about 52%; inconclusive = no clear call, values can overlap the other calls
ID4 SMM – binders of human ID4 protein; P47928; small molecule microarray, Flag-ID4 binding, fluorescence F/B; calls only; 31,000 tested, 1.2% active; AID 624137; call rule not given here;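 note: a binder raises fluorescence above local background on the spot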
Target sequence (P47928 whole entry, looked up): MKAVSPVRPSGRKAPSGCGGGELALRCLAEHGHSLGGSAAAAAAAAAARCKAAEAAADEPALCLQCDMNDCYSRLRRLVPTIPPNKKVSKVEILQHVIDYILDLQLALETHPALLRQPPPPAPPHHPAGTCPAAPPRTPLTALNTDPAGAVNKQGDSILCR
STK33 inh – blocks human STK33 kinase activity; Q9BYT3; ADP-Glo luminescence, MBP substrate; inhibition, % at 12.5 µM; 27,000 tested, 0.44% active; AID 2322; in the data active = inhibition above about 20%; inconclusive = no clear call, values can overlap the other calls
* = called active by the depositor.

`O=C(CCc1nc(-c2ccccc2F)no1)Nc1ccccc1Cl` gave mut p53 react -2.5, ID4 SMM inactive and STK33 inh 3.0.
For Cc1scc2c1N(C(=O)CN1CCN(C)CC1)c1ccccc1NC2=O the results were mut p53 react 0.5, ID4 SMM inactive and STK33 inh 1.1.
Cn1c(CN2CCOCC2)nnc1SCC(=O)Nc1ccc2ccccc2c1 was read as mut p53 react 2.0, ID4 SMM inactive and STK33 inh -3.2.
Screening COc1ccc(NC(=O)CN(c2ccc(C)c(C)c2)S(C)(=O)=O)c(OC)c1 returned mut p53 react 10.8, ID4 SMM inactive and STK33 inh -1.5.
N#C/C(=C/c1ccc(O)c(O)c1)C(=O)OC/C=C/c1ccccc1 was read as mut p53 react 35.9, ID4 SMM inactive and STK33 inh -0.7.
Cc1cc(C)nc(SCc2csc(N)n2)n1 was read as mut p53 react 9.3, ID4 SMM active and STK33 inh -2.3.
For CC1/C(=N/O)C[C@@H]2C[C@H]1C2(C)C (stereo partly specified) the results were STK33 inh 1.8.
For O=C(O)COc1c(-c2ccccc2)oc2ccccc2c1=O the results were mut p53 react -10.8, ID4 SMM inactive and STK33 inh 2.6.
`COc1ccc([Si](C)(C)[C@H]2[C@H](CCO)O[C@@]3(C(=O)N(Cc4ccc(N5CCOC5=O)cc4)c4ccccc43)[C@@H]2C)cc1` gave ID4 SMM inactive and STK33 inh inconclusive.
For CCc1cc(=O)oc2cc(OCc3cc(C(=O)OC)oc3C)ccc12 the results were mut p53 react 9.6, ID4 SMM inactive and STK33 inh -1.0.
`Cc1cc(NC(=O)CCCN2C(=O)c3cccc4cccc(c34)C2=O)n(-c2ccccc2)n1` gave mut p53 react 42.0, ID4 SMM inactive and STK33 inh 2.0.
For CCCn1nnc(NC(=O)COc2ccccc2Cl)n1 the results were mut p53 react 63.7*, ID4 SMM inactive and STK33 inh 4.7.
`Cc1ccc(N(Cc2cc3ccccc3[nH]c2=O)C(=O)c2cccnc2)cc1` gave mut p53 react 5.3, ID4 SMM inactive and STK33 inh -0.9.
Screening C=C1C(=O)O[C@@H]2/C=C(\C)[C@H](OC(C)=O)C/C=C(/C)C[C@@H](OC(=O)/C(=C/CO)CO)C12 (stereo partly specified) returned STK33 inh 4.0.
Screening Cc1cccc(NC(=O)C(Cc2ccccc2)N2C(=O)c3cc(Cl)c(Cl)cc3C2=O)c1 (stereo unspecified) returned mut p53 react -0.5, ID4 SMM inactive and STK33 inh 1.3.
Screening C[C@@H]1CCCCO[C@H](CN(C)S(=O)(=O)c2cccs2)[C@@H](C)CN([C@H](C)CO)C(=O)c2cc(NC(=O)CCC(F)(F)F)ccc2O1 returned STK33 inh -4.5.
Screening CNC[C@@H]1Oc2ccc(NC(=O)Cc3cn(C)c4ccccc34)cc2CC(=O)N([C@H](C)CO)C[C@@H]1C returned mut p53 react -15.0, ID4 SMM inactive and STK33 inh 0.8.
O=C(CSc1nc(-c2ccccc2)cc(C(F)(F)F)n1)Nc1ccc2c(c1)CCC2 was read as mut p53 react -5.2, ID4 SMM inactive and STK33 inh -6.2.
NC(=O)[C@@H]1[C@H]2C(=O)O[C@H](c3ccccc3)[C@H](c3ccccc3)N2[C@H](c2ccc(OCCO)cc2)[C@@]12C(=O)Nc1ccc(C#CC3(O)CCCCCC3)cc12 was read as ID4 SMM inactive and STK33 inh 22.1*.
For O=C1O[C@@H](c2ccccc2)[C@@H](c2ccccc2)N2[C@@H](c3ccc(OCCO)cc3)[C@]3(C(=O)Nc4ccccc43)[C@@H](C(=O)N3CCCCCCC3)[C@H]12 the results were ID4 SMM active and STK33 inh 15.1.
`CCCn1nnc(NC(=O)C(C)Oc2ccc(Cl)cc2Cl)n1` (stereo unspecified) gave mut p53 react -3.0, ID4 SMM inactive and STK33 inh 2.6.
For COc1ccc(C(=O)O)cc1NC(=S)NC(=O)COc1ccc(Br)cc1 the results were mut p53 react 4.2, ID4 SMM inactive and STK33 inh -1.6.
Screening CCC(=O)Nc1cccc(NC(=O)COc2cc(Cl)c(Cl)cc2Cl)c1 returned mut p53 react 1.3, ID4 SMM inactive and STK33 inh 4.3.
Screening CC(C)(C)c1ccc(OCC(=O)Nc2cccnc2)c(Br)c1 returned mut p53 react 69.5*, ID4 SMM inactive and STK33 inh -2.2.
For Cc1ccc(OCCCn2cnc3ccccc3c2=O)c([N+](=O)[O-])c1 the results were mut p53 react 22.4, ID4 SMM inactive and STK33 inh -1.5.
Cc1ccc(S(=O)(=O)N(CC(N)=O)c2ccc(Cl)c(Cl)c2)cc1 was read as mut p53 react -15.7, ID4 SMM inactive and STK33 inh -5.8.
For Cc1cccc(OCC(=O)Nc2cccc(-c3nnc(-c4ccco4)o3)c2)c1C the results were mut p53 react inconclusive, ID4 SMM inactive and STK33 inh 0.1.
For O=C1Oc2cc(O)cc(O)c2[C@@H](c2ccc(O)cc2)[C@H]1[C@H]1C(=O)Oc2cc(O)cc(O)c2[C@H]1c1ccc(O)cc1 the results were mut p53 react -1.2 and STK33 inh 28.3*.
COC(=O)c1ccccc1NC(=O)CNC(=O)c1ccccc1 was read as mut p53 react -9.3, ID4 SMM inactive and STK33 inh -3.1.
Screening COc1ccc(-c2cn(CCNC(=O)[C@H](Cc3ccccc3)NS(=O)(=O)c3ccc(C)cc3)nn2)cc1OC returned ID4 SMM active.
For O=C(CCN1C(=O)c2ccccc2C1=O)Oc1c(-c2ccccc2)oc2ccccc2c1=O the results were mut p53 react 53.9*, ID4 SMM inactive and STK33 inh 7.0.
For CCN1CCOC(CC(=O)Nc2cc(OC)cc(OC)c2)C1=O (stereo unspecified) the results were mut p53 react 0.3, ID4 SMM inactive and STK33 inh 0.6.
C[C@@H]1CN([C@H](C)CO)C(=O)c2cc(NS(=O)(=O)c3ccccc3)ccc2O[C@@H](C)CCCCO[C@@H]1CN(C)C(=O)c1ccncc1 was read as mut p53 react 0.8 and ID4 SMM active.
For Cc1ccc(NC(=O)CSc2ncccn2)cc1C the results were mut p53 react 2.2, ID4 SMM inactive and STK33 inh 0.7.
Screening C[C@@H]1CCCCO[C@@H](CN(C)C(=O)Nc2ccccc2)[C@H](C)CN([C@H](C)CO)C(=O)c2cc(NC(=O)Nc3ccccc3)ccc2O1 returned mut p53 react -39.0 and ID4 SMM active.
